Common to all, as to assay: protein-binding microarray (PBM); PBM: ~300 nM protein, 6 mM HEPES pH 7.8, 80 mM KCl, 0.5 mM EDTA, 0.5 mM EGTA, 6% glycerol, 35 ng/ul poly-dIdC, 1% milk, 1 h, room temperature; Ap Aiptasia and Nv Nematostella (sea anemones) / Co Capsaspora / Aq Amphimedon (sponge) / Dm Drosophila / Hu human; RHD is the Rel homology domain; high values mean tight binding
Common to all, as to conditions: dsDNA, one strand shown

In experiment [1] the target is T1, GST-Ap-NF-kB RHD (Exaiptasia pallida (Aiptasia), UniProt A0A913YAJ5 2-422).
T1 sequence: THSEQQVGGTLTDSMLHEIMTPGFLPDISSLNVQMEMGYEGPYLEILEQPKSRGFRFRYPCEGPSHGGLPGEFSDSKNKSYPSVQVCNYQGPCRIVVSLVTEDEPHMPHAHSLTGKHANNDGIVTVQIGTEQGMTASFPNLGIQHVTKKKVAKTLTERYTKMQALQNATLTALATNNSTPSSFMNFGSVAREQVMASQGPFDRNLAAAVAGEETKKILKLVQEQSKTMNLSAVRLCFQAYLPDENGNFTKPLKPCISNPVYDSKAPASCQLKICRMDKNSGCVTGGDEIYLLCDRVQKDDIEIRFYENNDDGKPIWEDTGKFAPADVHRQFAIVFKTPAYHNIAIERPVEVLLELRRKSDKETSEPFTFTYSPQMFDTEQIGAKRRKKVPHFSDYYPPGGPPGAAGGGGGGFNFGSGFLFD

The target of experiment [2] is T2, GST-Nv-NF-kB (Cys allele) (Nematostella vectensis, UniProt E5G601 2-411).
T2 sequence: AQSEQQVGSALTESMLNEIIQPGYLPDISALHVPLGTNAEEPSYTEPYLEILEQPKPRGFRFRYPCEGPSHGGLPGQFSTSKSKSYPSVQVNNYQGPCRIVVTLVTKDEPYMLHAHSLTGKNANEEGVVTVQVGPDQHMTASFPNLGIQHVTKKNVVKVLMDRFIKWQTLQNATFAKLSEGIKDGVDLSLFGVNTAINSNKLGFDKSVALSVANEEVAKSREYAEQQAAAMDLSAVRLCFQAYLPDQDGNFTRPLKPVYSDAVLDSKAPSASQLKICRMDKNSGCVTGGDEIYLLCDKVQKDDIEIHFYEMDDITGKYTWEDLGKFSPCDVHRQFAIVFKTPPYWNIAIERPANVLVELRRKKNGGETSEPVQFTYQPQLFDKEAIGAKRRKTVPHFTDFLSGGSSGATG

For experiment [3], the target named is T3, GST-Nv-NF-kB (Ser allele) (Nematostella vectensis, UniProt A7UNT2 2-411).
T3 sequence: T2 sequence with Q21R, C66S, S207N, E215Q, V217A, E225K, A268E, D399E

Experiment [4] has as its target T4, GST-Dm-Relish (Drosophila melanogaster, UniProt Q94527 99-473).
T4 sequence: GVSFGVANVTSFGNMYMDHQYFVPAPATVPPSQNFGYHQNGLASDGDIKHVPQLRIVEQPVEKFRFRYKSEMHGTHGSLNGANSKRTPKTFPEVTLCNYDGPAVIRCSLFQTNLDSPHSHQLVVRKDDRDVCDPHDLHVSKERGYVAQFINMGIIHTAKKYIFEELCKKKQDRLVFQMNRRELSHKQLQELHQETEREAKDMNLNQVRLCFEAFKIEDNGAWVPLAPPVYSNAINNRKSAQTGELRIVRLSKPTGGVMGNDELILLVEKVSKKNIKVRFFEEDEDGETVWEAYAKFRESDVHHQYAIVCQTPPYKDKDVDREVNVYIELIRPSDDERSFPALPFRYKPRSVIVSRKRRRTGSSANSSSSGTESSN

Experiment [5] concerns the target T5, GST-Aq-NF-kB (Amphimedon queenslandica, UniProt A9Y5G7 2-389).
T5 sequence: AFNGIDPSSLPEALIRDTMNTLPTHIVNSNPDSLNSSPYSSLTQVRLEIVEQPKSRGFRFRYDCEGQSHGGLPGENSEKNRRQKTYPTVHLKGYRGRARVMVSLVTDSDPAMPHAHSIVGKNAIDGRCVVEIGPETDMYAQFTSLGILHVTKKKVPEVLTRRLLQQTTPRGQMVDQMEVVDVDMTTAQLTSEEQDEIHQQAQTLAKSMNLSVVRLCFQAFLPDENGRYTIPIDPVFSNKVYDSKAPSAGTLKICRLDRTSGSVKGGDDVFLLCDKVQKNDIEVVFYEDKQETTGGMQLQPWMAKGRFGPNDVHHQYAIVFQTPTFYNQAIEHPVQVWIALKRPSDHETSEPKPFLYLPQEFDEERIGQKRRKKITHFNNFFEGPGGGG

Experiment [6] addresses GST-Hu-p50 (Homo sapiens, UniProt P19838 7-356).
The target of experiment [7] is T6, GST-Co-NF-kB (Capsaspora owczarzaki, UniProt F1ARL5 200-546).
T6 sequence: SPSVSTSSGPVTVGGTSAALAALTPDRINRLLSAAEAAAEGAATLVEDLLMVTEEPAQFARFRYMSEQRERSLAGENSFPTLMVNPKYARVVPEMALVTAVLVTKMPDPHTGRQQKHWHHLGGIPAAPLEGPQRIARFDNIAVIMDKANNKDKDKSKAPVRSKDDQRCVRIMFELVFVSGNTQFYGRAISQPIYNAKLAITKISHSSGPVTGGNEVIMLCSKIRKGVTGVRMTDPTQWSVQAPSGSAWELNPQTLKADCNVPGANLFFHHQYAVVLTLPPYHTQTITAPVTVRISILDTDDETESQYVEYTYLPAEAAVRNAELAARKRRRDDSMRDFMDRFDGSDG

Where a chain is given by its changes, count along the chain named.

GST-Hu-p50, sequence (P19838 7-356): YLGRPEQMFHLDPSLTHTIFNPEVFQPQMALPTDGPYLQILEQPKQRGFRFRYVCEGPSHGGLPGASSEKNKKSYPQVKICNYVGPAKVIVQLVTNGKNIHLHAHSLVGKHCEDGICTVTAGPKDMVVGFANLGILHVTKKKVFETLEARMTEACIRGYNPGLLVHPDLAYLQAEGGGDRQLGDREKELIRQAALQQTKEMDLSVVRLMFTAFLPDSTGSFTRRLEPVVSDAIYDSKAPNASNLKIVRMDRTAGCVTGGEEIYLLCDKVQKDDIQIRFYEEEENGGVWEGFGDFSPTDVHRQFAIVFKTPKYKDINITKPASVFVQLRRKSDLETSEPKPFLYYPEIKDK

Turning to “CCGATTAACATCAGGAAACCACCTGATGTTAATCGGGTCTTGATTCGCTTGACGCTGCTG”, the binding signal amounted to 4.41 z-score in experiment [1]; 4.04 z-score in experiment [2]; 3.92 z-score in experiment [3]; 7.57 z-score in experiment [4]; 6.62 z-score in experiment [5]; 6.09 z-score in experiment [6].

As for “CCGATTAACATCAGGGGCTTTACTGATGTTAATCGGGTCTTGATTCGCTTGACGCTGCTG”, the binding signal in experiment [1] was 4.24 z-score; in experiment [2] it was 5.11 z-score; in experiment [3], 3.48 z-score; in experiment [4], 7.41 z-score; in experiment [5], 5.73 z-score; in experiment [6], 4.83 z-score.

Take “CCGATTAACATCACGGTAATTCCTGATGTTAATCGGGTCTTGATTCGCTTGACGCTGCTG”: the binding signal worked out at 1.42 z-score in experiment [1]; 2.05 z-score in experiment [2]; 2.65 z-score in experiment [3]; 5.3 z-score in experiment [4]; 4.04 z-score in experiment [5]; 1.7 z-score in experiment [6].

On to “CCGATTAACATCAGAAAAATACCTGATGTTAATCGGGTCTTGATTCGCTTGACGCTGCTG”, for which the binding signal in experiment [1] came to 1.31 z-score; in experiment [2], 2.43 z-score; in experiment [3] it was 3.74 z-score; in experiment [4], 4.9 z-score; in experiment [5] it was 3.17 z-score; in experiment [6], 3.16 z-score.

As for “CCGATTAACATCAGGGACATACCTGATGTTAATCGGGTCTTGATTCGCTTGACGCTGCTG”, the binding signal in experiment [1] turned out to be 2.52 z-score; in experiment [2], 3.64 z-score; in experiment [3] it was 1.01 z-score; in experiment [4], 3.64 z-score; in experiment [5], 5.64 z-score; in experiment [6], 2.14 z-score.

Take “CCGATTAACATCAGGAAAGTCCCTGATGTTAATCGGGTCTTGATTCGCTTGACGCTGCTG”: the binding signal worked out at 7.69 z-score in experiment [1]; 10.6 z-score in experiment [2]; 8.2 z-score in experiment [3]; 8.43 z-score in experiment [4]; 9.81 z-score in experiment [5]; 7.09 z-score in experiment [6].

Turning to “CCGATTAACATCACGAAAGTCCCTGATGTTAATCGGGTCTTGATTCGCTTGACGCTGCTG”, the binding signal in experiment [1] was 6.26 z-score; in experiment [2] it was 6.77 z-score; in experiment [3], 7.54 z-score; in experiment [4] it was 5.86 z-score; in experiment [5] it was 5.78 z-score; in experiment [6] it was 5.45 z-score.

Regarding “CCGATTAACATCAGGAGAGCCCCTGATGTTAATCGGGTCTTGATTCGCTTGACGCTGCTG”, the binding signal was found to be 3.65 z-score in experiment [1]; 3.73 z-score in experiment [2]; 1.67 z-score in experiment [3]; 2.24 z-score in experiment [4]; 6.28 z-score in experiment [5]; 3.2 z-score in experiment [6].

Take “CCGATTAACATCAGGAGAGTCCCTGATGTTAATCGGGTCTTGATTCGCTTGACGCTGCTG”: the binding signal in experiment [1] is 4.86 z-score; in experiment [2], 5.29 z-score; in experiment [3], 3.96 z-score; in experiment [4], 3.65 z-score; in experiment [5], 7.1 z-score; in experiment [6], 3.89 z-score.

“CCGATTAACATCAAAAAGCCCCTTGATGTTAATCGGGTCTTGATTCGCTTGACGCTGCTG”: the binding signal in experiment [1] came out at 7.33 z-score; in experiment [2] it was 9.57 z-score; in experiment [3], 7.49 z-score; in experiment [4], 8.7 z-score; in experiment [5] it was 7.9 z-score; in experiment [6] it was 6.72 z-score.

For the sequence “CCGATTAACATCAGGCAAGCCCCTGATGTTAATCGGGTCTTGATTCGCTTGACGCTGCTG”, the binding signal came out at 2.62 z-score in experiment [1]; 2.83 z-score in experiment [2]; 1.38 z-score in experiment [3]; 2.46 z-score in experiment [4]; 5.11 z-score in experiment [5]; 3.36 z-score in experiment [6].

Turning to “CCGATTAACATCAGGAAAGCCCCTGATGTTAATCGGGTCTTGATTCGCTTGACGCTGCTG”, the binding signal stood at 7.03 z-score in experiment [1]; 9.89 z-score in experiment [2]; 1.05 z-score in experiment [7]; 8.43 z-score in experiment [4]; 9.59 z-score in experiment [5]; 6.88 z-score in experiment [6].

For the sequence “CCGATTAACATCAGAGAAGCCCCTGATGTTAATCGGGTCTTGATTCGCTTGACGCTGCTG”, the binding signal is 4.39 z-score in experiment [1]; 5.41 z-score in experiment [2]; 4.05 z-score in experiment [3]; 3.44 z-score in experiment [4]; 5.35 z-score in experiment [5]; 4.67 z-score in experiment [6].

The record behind these values is PMC5700166.
